PubChem BioAssay AID1159580 (chemical genetic matrix, 2015)
Among all 5,500 compounds or so, about 2,000 (36%) were called active. Another 18% or so got no clear call; they are omitted. Rule as the data show it: active = normalized growth mostly below about 0.91 (no sharp cut-off); inconclusive = no clear call, values can overlap the other calls; inactive = mostly above about 0.92. The list shows a part of the results.

Test: chemical genetic growth profiling, strain panel (AID 1159580);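 also: tested at 20 µM; growth read once vehicle control cultures reached saturation at 30 °C; 1 = growth at the plate median or of vehicle wells; lower values mean less growth of the strain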
Conditions: growth OD

Measured: normalized growth

CCOc1cccc(C(=O)c2ccc(O)c(O)c2O)c1
inactive: S. cerevisiae deletion strains, locus YKL009W, strain mrt4, active compounds read low 0.914 | S. cerevisiae deletion strains, locus YKL068W, active compounds read low 0.972 | S. cerevisiae deletion strains, locus YKL085W, strain MDH1 (second series), active compounds read low 0.955 | S. cerevisiae deletion strains, locus YKL085W, strain MDH1, active compounds read low 0.955 | S. cerevisiae deletion strains, locus YKL160W, strain elf1, active compounds read low 0.93 | S. cerevisiae deletion strains, locus YKR026C, strain gcn3, active compounds read low 0.956 | S. cerevisiae deletion strains, locus YKR091W, strain srl3, active compounds read low 0.966 | S. cerevisiae deletion strains, locus YLL001W, strain dnm1, active compounds read low 0.945 | S. cerevisiae deletion strains, locus YLL026W, active compounds read low 0.936 | S. cerevisiae deletion strains, locus YLL041C, strain sdh2, active compounds read low 0.939 | S. cerevisiae deletion strains, locus YLR102C, strain apc9, active compounds read low 0.996 | S. cerevisiae deletion strains, locus YLR113W, strain HOG1, active compounds read low 1.05 | S. cerevisiae deletion strains, locus YLR370C, strain arc18, active compounds read low 0.939 | S. cerevisiae deletion strains, locus YLR384C, strain iki3, active compounds read low 0.938 | S. cerevisiae deletion strains, locus YML032C, strain rad52, active compounds read low 0.942 | S. cerevisiae deletion strains, locus YML124C, strain tub3, active compounds read low 0.948 | S. cerevisiae deletion strains, locus YMR078C, strain ctf18, active compounds read low 0.966 | S. cerevisiae deletion strains, locus YMR125W, strain sto1, active compounds read low 0.976 | S. cerevisiae deletion strains, locus YMR129W, active compounds read low 0.95 | S. cerevisiae deletion strains, locus YMR307W, strain GAS1, active compounds read low 0.698 | S. cerevisiae deletion strains, locus YNL183C, strain NPR1, active compounds read low 0.98 | S. cerevisiae deletion strains, locus YNL248C, strain rpa49, active compounds read low 0.95 | S. cerevisiae deletion strains, locus YNL250W, strain rad50, active compounds read low 0.937 | S. cerevisiae deletion strains, locus YNL298W, strain CLA4, active compounds read low 0.931 | S. cerevisiae deletion strains, locus YNL307C, strain MCK1, active compounds read low 0.907 | S. cerevisiae deletion strains, locus YNL322C, strain KRE1 (second series), active compounds read low 0.965 | S. cerevisiae deletion strains, locus YNR049C, strain mso1, active compounds read low 0.961 | S. cerevisiae deletion strains, locus YOL012C, strain htz1 0.288 | S. cerevisiae deletion strains, locus YOR080W, strain dia2, active compounds read low 0.961 | S. cerevisiae deletion strains, locus YOR083W, strain WHI5, active compounds read low 0.894 | S. cerevisiae deletion strains, locus YOR136W, strain idh2, active compounds read low 0.93 | S. cerevisiae deletion strains, locus YOR231W, strain MKK1, active compounds read low 1 | S. cerevisiae deletion strains, locus YOR316C, strain cot1, active compounds read low 0.962 | S. cerevisiae deletion strains, locus YPL078C, strain atp4, active compounds read low 0.931 | S. cerevisiae deletion strains, locus YPL240C, strain hsp82, active compounds read low 0.954 | S. cerevisiae deletion strains, locus YPL256C, strain CLN2, active compounds read low 1.07 | S. cerevisiae deletion strains, locus YPR119W, strain clb2, active compounds read low 0.982 | S. cerevisiae deletion strains, locus YPR141C, strain kar3, active compounds read low 0.963 | S. cerevisiae deletion strains, locus YPR163C, strain tif3, active compounds read low 0.936
active: S. cerevisiae deletion strains, locus YKR001C, strain vps1, active compounds read low 0.811 | S. cerevisiae deletion strains, locus YLR027C, strain aat2, active compounds read low 0.905 | S. cerevisiae deletion strains, locus YLR039C, strain RIC1, active compounds read low 0.521 | S. cerevisiae deletion strains, locus YLR058C, strain SHM2, active compounds read low 0.524 | S. cerevisiae deletion strains, locus YLR221C, strain rsa3, active compounds read low 0.87 | S. cerevisiae deletion strains, locus YLR258W, strain gsy2, active compounds read low 0.899 | S. cerevisiae deletion strains, locus YLR262C, strain YPT6 (second series), active compounds read low 0.627 | S. cerevisiae deletion strains, locus YLR268W, strain sec22, active compounds read low 0.72 | S. cerevisiae deletion strains, locus YLR320W, strain mms22, active compounds read low 0.806 | S. cerevisiae deletion strains, locus YLR330W, strain CHS5, active compounds read low 0.804 | S. cerevisiae deletion strains, locus YLR342W, strain FKS1 (second series), active compounds read low 0.633 | S. cerevisiae deletion strains, locus YLR342W, strain FKS1, active compounds read low 0.903 | S. cerevisiae deletion strains, locus YLR357W, strain rsc2, active compounds read low 0.706 | S. cerevisiae deletion strains, locus YLR371W, strain rom2, active compounds read low 0.737 | S. cerevisiae deletion strains, locus YLR418C, strain cdc73, active compounds read low 0.563 | S. cerevisiae deletion strains, locus YML016C, strain PPZ1, active compounds read low 0.71 | S. cerevisiae deletion strains, locus YML120C, strain ndi1, active compounds read low 0.765 | S. cerevisiae deletion strains, locus YMR058W, strain fet3, active compounds read low 0.283 | S. cerevisiae deletion strains, locus YMR205C, strain PFK2, active compounds read low 0.74 | S. cerevisiae deletion strains, locus YMR223W, strain ubp8, active compounds read low 0.844 | S. cerevisiae deletion strains, locus YMR231W, strain pep5, active compounds read low 0.826 | S. cerevisiae deletion strains, locus YMR263W, strain SAP30, active compounds read low 0.854 | S. cerevisiae deletion strains, locus YNL067W, strain RPL9B, active compounds read low 0.841 | S. cerevisiae deletion strains, locus YNL071W, strain lat1, active compounds read low 0.889 | S. cerevisiae deletion strains, locus YNL153C, strain GIM3, active compounds read low 0.747 | S. cerevisiae deletion strains, locus YNL209W, strain ssb2, active compounds read low 0.752 | S. cerevisiae deletion strains, locus YNL233W, strain BNI4, active compounds read low 0.781 | S. cerevisiae deletion strains, locus YNL271C, strain bni1, active compounds read low 0.886 | S. cerevisiae deletion strains, locus YNR052C, strain pop2, active compounds read low 0.739 | S. cerevisiae deletion strains, locus YOL006C, strain TOP1, active compounds read low 0.398 | S. cerevisiae deletion strains, locus YOL147C, strain pex11, active compounds read low 0.823 | S. cerevisiae deletion strains, locus YOR001W, strain rrp6, active compounds read low 0.87 | S. cerevisiae deletion strains, locus YOR061W, strain CKA2, active compounds read low 0.788 | S. cerevisiae deletion strains, locus YOR069W, strain VPS5, active compounds read low 0.808 | S. cerevisiae deletion strains, locus YOR070C, strain gyp1, active compounds read low 0.925 | S. cerevisiae deletion strains, locus YOR106W, strain vam3, active compounds read low 0.639 | S. cerevisiae deletion strains, locus YOR144C, strain elg1, active compounds read low 0.816 | S. cerevisiae deletion strains, locus YOR184W, strain ser1, active compounds read low 0.812 | S. cerevisiae deletion strains, locus YOR265W, strain rbl2, active compounds read low 0.923 | S. cerevisiae deletion strains, locus YOR270C, strain vph1, active compounds read low 0.637 | S. cerevisiae deletion strains, locus YOR290C, strain snf2, active compounds read low 0.64 | S. cerevisiae deletion strains, locus YPL051W, strain arl3, active compounds read low 0.767 | S. cerevisiae deletion strains, locus YPL106C, strain sse1, active compounds read low 0.823 | S. cerevisiae deletion strains, locus YPL241C, strain CIN2, active compounds read low 0.926 | S. cerevisiae deletion strains, locus YPR167C, strain met16, active compounds read low 0.84 | S. cerevisiae deletion strains, strain wtn01, active compounds read low 0.799 | S. cerevisiae strains, strain wild type, active compounds read low 0.635
